What all share (design): scale not given: direction of the effect not stated beside the values
The target of test [1] is Protein translocase subunit SecA (Escherichia coli (strain K12)) (UniProt P10408). The test can be described thus: Assay to Identify E. coli SecA ATPase Inhibitors. The format is functional. Particulars: 30 µM.
Test [2] deals with T1, Ubiquitin-activating enzyme e1, putative (Leishmania donovani (strain BPK282A1)) (UniProt E9BSI1).
T1 sequence (whole entry): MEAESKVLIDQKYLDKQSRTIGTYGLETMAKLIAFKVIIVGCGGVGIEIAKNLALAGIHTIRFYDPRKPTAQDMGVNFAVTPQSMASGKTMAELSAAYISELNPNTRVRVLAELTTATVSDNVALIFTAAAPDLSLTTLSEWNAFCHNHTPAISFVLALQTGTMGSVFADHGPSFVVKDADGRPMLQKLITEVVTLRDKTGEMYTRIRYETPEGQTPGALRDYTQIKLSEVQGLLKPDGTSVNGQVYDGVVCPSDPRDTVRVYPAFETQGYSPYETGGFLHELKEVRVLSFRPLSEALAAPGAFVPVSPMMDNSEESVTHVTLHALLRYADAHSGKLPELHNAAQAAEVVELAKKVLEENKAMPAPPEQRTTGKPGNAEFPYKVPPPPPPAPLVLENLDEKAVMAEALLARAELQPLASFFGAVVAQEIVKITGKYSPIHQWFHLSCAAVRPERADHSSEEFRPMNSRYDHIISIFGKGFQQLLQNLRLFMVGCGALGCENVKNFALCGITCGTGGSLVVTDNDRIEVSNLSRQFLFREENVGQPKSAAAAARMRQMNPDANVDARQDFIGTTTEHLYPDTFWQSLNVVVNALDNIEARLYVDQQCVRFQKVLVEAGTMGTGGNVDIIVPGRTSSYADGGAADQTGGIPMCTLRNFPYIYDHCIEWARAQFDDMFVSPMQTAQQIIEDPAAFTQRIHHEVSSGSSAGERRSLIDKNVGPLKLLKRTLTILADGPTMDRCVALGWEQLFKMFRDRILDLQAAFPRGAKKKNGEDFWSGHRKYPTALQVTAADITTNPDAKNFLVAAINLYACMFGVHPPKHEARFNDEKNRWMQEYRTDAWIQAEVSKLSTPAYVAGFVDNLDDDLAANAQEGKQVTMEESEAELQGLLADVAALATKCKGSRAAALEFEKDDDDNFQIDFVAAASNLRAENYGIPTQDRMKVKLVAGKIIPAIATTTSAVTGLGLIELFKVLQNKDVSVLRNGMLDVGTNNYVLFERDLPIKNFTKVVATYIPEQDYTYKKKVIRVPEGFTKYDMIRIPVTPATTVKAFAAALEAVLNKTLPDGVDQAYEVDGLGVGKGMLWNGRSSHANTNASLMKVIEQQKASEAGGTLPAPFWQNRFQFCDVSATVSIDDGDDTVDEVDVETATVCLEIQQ
In words: Leishmania donovani Ubiquitin Activating Enzyme (LdE1). Particulars: 30 µM. The format is functional.

For test [3], the target named is AMP-activated protein kinase, AMPK (Homo sapiens) (UniProt P54646+O43741+P54619+Q9UGJ0+Q9Y478+Q13131+Q9UGI9). The test can be described thus: AMP-dependent Kinase enzyme assay. An in vitro enzyme assay that detects ADP turnover that is directly proportional to AMPK activity. This uses naive AMPK that is activated during the assay with MK-8722. The format is functional. Particulars: 30 µM.

Test [4] has as its target Sialic acid-binding Ig-like lectin 9 (Homo sapiens) (UniProt Q9Y336). The test can be described thus: Hs-Siglec9 ALPHAscreen SOP 20170721. Particulars: 10 µM.
A further test deals with Trypanosoma cruzi. The test can be described thus: Trypanosoma cruzi phosphomannomutase and mannose-1-phosphate guanylyltransferase assay. Particulars: 10 µM. The format is functional.
For test [5], the target named is T2, Arginase-2, mitochondrial (Homo sapiens) (UniProt P78540).
T2 sequence (whole entry): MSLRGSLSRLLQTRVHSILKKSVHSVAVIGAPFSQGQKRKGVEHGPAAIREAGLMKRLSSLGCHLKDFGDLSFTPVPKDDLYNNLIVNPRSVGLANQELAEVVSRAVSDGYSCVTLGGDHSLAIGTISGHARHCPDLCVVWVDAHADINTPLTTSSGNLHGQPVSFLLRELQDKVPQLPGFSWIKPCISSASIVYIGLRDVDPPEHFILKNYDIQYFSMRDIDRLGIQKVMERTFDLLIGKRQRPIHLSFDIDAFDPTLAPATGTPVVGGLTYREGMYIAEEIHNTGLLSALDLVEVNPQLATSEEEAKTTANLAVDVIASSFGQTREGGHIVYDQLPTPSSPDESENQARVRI
In words: in vitro enzyme assay to detect the production of urea directly proportional to the activity of Arginase II. Also: in the data most compounds retested in dose-response had high values. The format is functional. Particulars: 33.3 µM.

Test [6] deals with T3, Proteasome subunit beta (Trypanosoma cruzi) (UniProt O96673).
T3 sequence (whole entry): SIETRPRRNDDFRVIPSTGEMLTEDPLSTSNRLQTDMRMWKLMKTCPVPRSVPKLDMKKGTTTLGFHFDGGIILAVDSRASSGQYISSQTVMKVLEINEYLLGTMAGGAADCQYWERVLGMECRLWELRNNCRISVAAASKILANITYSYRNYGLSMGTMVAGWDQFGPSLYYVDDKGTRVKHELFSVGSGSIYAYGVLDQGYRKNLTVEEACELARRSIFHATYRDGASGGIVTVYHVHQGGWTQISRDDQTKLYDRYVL
In words: Trypanosoma cruzi proteasome chymotrypsin-like activity (TcProtChymo) assay. Also: in the data most compounds retested in dose-response had high values. The format is functional. Particulars: 9.37 µM.

For a further test, the species on record is Homo sapiens. In words: To identify inhibition of the IFN signalling (Jak-Stat) pathway via expression of an eGFP reporter gene under the control of an IFN-stimulated response element (ISRE) containing MxA promoter. The format is functional. Particulars: 30 µM.
Test [7] deals with T4, Tyrosyl-tRNA synthetase, putative (Trypanosoma cruzi (strain CL Brener)) (UniProt Q4DSP6).
T4 sequence (whole entry): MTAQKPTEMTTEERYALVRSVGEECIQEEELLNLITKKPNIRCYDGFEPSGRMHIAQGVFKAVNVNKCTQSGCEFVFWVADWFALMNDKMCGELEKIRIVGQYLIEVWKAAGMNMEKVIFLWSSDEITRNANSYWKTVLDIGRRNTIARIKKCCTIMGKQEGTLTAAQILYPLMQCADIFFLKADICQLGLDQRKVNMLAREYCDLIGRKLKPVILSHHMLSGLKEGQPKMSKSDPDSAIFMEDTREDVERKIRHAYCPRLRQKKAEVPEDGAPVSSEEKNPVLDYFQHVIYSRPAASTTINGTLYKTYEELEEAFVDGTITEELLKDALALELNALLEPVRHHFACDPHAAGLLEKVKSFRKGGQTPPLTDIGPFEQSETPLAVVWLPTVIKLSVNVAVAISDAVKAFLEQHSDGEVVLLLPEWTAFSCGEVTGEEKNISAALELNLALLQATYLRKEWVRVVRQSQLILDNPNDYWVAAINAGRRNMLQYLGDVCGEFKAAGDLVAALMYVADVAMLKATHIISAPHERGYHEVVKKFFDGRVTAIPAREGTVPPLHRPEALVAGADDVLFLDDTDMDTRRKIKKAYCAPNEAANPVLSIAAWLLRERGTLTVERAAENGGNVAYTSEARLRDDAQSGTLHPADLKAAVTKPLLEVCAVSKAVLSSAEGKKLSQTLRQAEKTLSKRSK
The test can be described thus: Trypanosoma cruzi tyrosyl tRNA synthetase (TcYRS) _High Tyrosine SOP. Also: in the data most compounds retested in dose-response had high values. The format is functional. Particulars: 30 µM.

For test [8], the target named is T4, Tyrosyl-tRNA synthetase, putative (Trypanosoma cruzi (strain CL Brener)). The test can be described thus: Trypanosoma cruzi tyrosyl tRNA synthetase (TcYRS) SOP. Particulars: 30 µM. The format is functional.
Test [9] concerns the target Chromo domain-containing protein 1 (Saccharomyces cerevisiae (strain ATCC 204508 / S288c) (Baker's yeast)) (UniProt P32657). The test can be described thus: ScCHD-1 Enzyme Inhibition Assay. Also: in the data most compounds retested in dose-response had high values. The format is functional. Particulars: 30 µM.

For some assays here: Entries with a potency or affinity are not part of this list.

Chain of Protein translocase subunit SecA (Escherichia coli (strain K12)) (P10408 whole entry): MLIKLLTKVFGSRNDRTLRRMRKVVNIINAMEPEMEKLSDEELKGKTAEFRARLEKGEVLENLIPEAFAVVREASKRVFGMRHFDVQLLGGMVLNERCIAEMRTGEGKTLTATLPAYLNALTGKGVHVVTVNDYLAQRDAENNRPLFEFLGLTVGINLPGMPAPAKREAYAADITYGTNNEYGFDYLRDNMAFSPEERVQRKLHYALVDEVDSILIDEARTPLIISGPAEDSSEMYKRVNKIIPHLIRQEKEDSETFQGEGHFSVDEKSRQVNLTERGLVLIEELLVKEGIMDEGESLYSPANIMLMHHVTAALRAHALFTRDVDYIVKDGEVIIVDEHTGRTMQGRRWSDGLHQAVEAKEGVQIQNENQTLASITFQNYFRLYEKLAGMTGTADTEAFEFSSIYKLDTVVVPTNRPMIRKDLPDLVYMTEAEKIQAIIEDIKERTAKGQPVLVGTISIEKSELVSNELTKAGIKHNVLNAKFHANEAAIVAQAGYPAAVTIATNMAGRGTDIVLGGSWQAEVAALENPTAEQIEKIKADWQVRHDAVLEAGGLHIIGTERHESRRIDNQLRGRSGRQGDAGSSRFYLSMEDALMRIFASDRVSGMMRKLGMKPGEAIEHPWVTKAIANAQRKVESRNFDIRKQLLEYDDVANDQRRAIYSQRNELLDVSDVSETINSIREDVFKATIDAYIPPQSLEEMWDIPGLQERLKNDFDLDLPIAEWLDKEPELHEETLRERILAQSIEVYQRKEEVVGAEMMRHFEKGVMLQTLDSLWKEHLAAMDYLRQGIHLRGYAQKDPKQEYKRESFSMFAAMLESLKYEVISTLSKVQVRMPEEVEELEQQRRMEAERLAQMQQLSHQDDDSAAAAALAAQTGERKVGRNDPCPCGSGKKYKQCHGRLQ
Chain of Sialic acid-binding Ig-like lectin 9 (Homo sapiens) (Q9Y336 whole entry): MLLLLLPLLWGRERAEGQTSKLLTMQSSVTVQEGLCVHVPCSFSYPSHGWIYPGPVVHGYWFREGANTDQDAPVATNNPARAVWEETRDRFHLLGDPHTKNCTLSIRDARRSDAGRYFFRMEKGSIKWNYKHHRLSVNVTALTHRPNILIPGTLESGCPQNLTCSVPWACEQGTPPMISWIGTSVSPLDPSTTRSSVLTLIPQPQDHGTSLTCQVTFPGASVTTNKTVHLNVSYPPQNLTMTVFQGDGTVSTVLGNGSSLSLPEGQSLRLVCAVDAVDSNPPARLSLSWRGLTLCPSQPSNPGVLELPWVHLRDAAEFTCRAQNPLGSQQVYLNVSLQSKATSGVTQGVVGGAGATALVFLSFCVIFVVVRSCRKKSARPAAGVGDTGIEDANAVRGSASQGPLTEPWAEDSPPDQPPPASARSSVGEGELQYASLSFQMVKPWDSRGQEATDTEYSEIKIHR
Chain of Chromo domain-containing protein 1 (Saccharomyces cerevisiae (strain ATCC 204508 / S288c) (Baker's yeast)) (P32657 whole entry, the tested form may be a part): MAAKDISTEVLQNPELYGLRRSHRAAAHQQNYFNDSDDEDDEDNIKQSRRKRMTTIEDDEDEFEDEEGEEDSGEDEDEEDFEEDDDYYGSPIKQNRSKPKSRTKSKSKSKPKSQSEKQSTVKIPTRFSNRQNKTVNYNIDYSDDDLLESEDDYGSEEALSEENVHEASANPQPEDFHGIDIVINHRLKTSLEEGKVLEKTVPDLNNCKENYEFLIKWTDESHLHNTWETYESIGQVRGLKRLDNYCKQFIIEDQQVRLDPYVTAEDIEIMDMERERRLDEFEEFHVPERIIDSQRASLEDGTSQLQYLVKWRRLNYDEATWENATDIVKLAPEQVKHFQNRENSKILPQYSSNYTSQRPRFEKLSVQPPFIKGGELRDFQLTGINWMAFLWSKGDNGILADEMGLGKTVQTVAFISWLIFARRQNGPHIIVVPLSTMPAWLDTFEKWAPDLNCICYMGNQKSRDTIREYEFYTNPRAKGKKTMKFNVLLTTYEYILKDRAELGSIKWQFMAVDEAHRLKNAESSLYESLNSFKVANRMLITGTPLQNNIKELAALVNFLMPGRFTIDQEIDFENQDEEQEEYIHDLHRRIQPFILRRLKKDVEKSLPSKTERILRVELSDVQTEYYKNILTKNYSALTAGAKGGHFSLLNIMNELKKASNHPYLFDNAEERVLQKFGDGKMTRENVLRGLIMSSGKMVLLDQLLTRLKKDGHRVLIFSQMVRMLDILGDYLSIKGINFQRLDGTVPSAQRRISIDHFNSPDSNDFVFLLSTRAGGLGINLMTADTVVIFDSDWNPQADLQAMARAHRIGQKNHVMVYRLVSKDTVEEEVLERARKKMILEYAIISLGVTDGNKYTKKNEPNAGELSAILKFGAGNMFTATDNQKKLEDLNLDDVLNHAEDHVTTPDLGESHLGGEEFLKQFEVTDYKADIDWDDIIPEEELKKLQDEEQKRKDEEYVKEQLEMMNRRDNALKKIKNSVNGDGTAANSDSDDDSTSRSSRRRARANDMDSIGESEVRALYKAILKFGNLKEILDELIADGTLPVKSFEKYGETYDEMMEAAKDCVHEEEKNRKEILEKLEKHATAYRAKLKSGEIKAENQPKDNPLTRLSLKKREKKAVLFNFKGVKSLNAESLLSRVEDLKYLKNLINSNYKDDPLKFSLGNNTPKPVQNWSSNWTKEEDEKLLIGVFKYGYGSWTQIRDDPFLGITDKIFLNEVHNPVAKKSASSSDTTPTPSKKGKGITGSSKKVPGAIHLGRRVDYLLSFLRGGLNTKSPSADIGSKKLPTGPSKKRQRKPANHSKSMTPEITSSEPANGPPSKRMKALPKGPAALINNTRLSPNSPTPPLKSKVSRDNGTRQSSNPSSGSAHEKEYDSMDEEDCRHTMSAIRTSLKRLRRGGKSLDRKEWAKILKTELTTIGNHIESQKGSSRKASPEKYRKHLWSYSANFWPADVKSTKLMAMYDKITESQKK

`O=C(NCC1CC1)N1CCN(Cc2ccc3c(c2)OCCO3)CC1`: the Percent Effect was -2.95% in test [1]; 5.26% in test [2]; 1.09% in test [3]; 12.6% in test [4]; 3.08% in the test on Trypanosoma cruzi; 1.08% in test [5]. In addition, the Percent Effect in test [6] turned out to be 4.99%; in the test listed under Homo sapiens, 20%; in [7] it was 3.45%; in test [8], 13.6%; in [9], 0.382%.
Consider `O=C(NCCNc1cnccn1)N1CCCC1`, for which the Percent Effect in [1] was -4.38%; in test [2], 6.33%; in [3], 8.17%; in test [4], -3.74%; in the test with Trypanosoma cruzi, -2.56%; in [5], 1.94%. In addition, the Percent Effect was 5.15% in [6]; 8.14% in the test listed under Homo sapiens; 1.04% in test [7]; 5.06% in [8]; -18.6% in test [9].
For the compound `COc1ccc(OCCc2sc(C3(O)CCCNCC3)nc2C)cc1` (stereo not given), the Percent Effect in [1] was -5.55%; in test [2], 6.76%; in [3] it was 2.86%; in [4], 1.72%; with Trypanosoma cruzi, 0.198%; in [5], -6.73%. In addition, the Percent Effect in test [6] is 13.6%; in the test listed under Homo sapiens it was 21%; in test [7], -3.23%; in test [8], 9.09%; in test [9] it was -24.4%.
For `COCc1cccc(C(=O)N2CCCCC2c2nccs2)c1` (stereo not given), the Percent Effect in test [1] was -2.42%; in test [2], -2.7%; in [3] it was -6.81%; in test [4] it was -4.58%; in the test with Trypanosoma cruzi, 5.75%; in test [5] it was 2.81%. In addition, the Percent Effect in [6] is 7.75%; in the test listed under Homo sapiens, -4.26%; in test [7] it was 3.45%; in [8], 3.7%; in test [9] it was -4.87%.
Consider `Cc1cccnc1NC(=O)CSc1ccc2c(c1)OCCO2`, for which the Percent Effect was -3.38% in test [1]; -4.17% in [2]; -2.48% in test [3]; -6.94% in test [4]; -2.04% in the test on Trypanosoma cruzi; -1.77% in [5]. For the same compound, the Percent Effect was 8.42% in [6]; 7.78% in the test listed under Homo sapiens; 0% in [7]; -2.56% in [8]; -2.02% in test [9].
With `Cc1ccc(CN2CCc3ncnc(-c4ccc(F)cc4)c3CC2)o1`, the Percent Effect in test [1] is -0.438%; in test [2], 5.33%; in test [3], 3.65%; in [4], 4.4%; in the test with Trypanosoma cruzi it was -1.93%; in test [5] it was -50.4%. In addition, the Percent Effect is 12.5% in test [6]; -0.337% in the test listed under Homo sapiens; 1.04% in test [7]; 12.5% in [8]; -9.77% in [9].
As to `Cc1nc(CN2CCCC(NCCOc3ccccc3)C2)no1` (stereo not given), the Percent Effect was -2.53% in test [1]; 2.53% in [2]; -4.3% in test [3]; -3.12% in test [4]; -1.98% in the test with Trypanosoma cruzi; 2.28% in test [5]. The Percent Effect in test [6] is 28.9%; in the test listed under Homo sapiens, -12.5%; in [7], 2.46%; in [8], -1.27%; in test [9], -6.02%.
Consider `COCCn1ccc(NC(=O)Nc2ccc(C(N)=O)c(F)c2)n1`, for which the Percent Effect in test [1] was -4.16%; in test [2], -7.89%; in test [3], 10.9%; in test [4], -0.377%; in the test with Trypanosoma cruzi, -3.41%; in test [5] it was -4.73%. The Percent Effect in test [6] was 13.3%; in the test filed under Homo sapiens, -2.4%; in test [7], 0%; in test [8], 0%; in test [9], 75.5%.
Regarding `Cc1cccc(-c2ccc3nc(C4CCN(CC5CC5)CC4)nn3c2)c1`, the Percent Effect in [1] was -0.334%; in [2], 5.48%; in test [3] it was -2.67%; in [4], 13.9%; in the test with Trypanosoma cruzi, 3.77%; in test [5] it was -0.399%. For the same compound, the Percent Effect in test [6] is 10.2%; in the test filed under Homo sapiens, 8.44%; in test [7], 3.12%; in test [8], 8.64%; in test [9] it was -2.92%.
Regarding `CCCc1nc(C)c(C(=O)NS(=O)(=O)c2ccc(C#N)cc2)s1`, the Percent Effect in test [1] was -4.98%; in test [2], 10.8%; in test [3], -2.15%; in test [4], 25.9%; in the test on Trypanosoma cruzi, 6.18%; in test [5] it was 0.476%. Also, the Percent Effect was 9.14% in test [6]; 2.07% in the test listed under Homo sapiens; 0.529% in [7]; 9.76% in test [8]; -9.01% in test [9].

Source of the values: ChEMBL document CHEMBL3988442, “University of Dundee, Small-Polar-MMV Screening Library” (2021).
